The panel holds about 79,000 compounds, 15% with a hit somewhere; the sample as a whole holds those more often. Calls of active or inactive are those of the source. No stated cut-off is given here; in the data, active means growth inhibition above about 70%; inactive means the rest.
What was measured:
[1] = NCI Yeast Anticancer Drug Screen. Data for the rad50 strain (AID 155);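 further: 0% = growth of vehicle-only cultures of the same strain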; conditions: S. cerevisiae rad50 strain growth inhibition; at 50.0 µM; hits give high values
In short: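 Genetically altered yeast (DNA repair pathway); compound treatment; growth inhibition vs vehicle ctrl.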

[2] = NCI Yeast Anticancer Drug Screen. Data for the mec2-1 strain (AID 157); conditions: S. cerevisiae mec2-1 strain, at 50.0 µM, hits give high values
In short: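 Compounds were applied to mec2-1 yeast cells. Their growth was then compared with that of vehicle-treated cultures to give growth inhibition.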

[3] = NCI Yeast Anticancer Drug Screen. Data for the sgs1 mgt1 strain (AID 161);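 further: 0% = growth of cultures given vehicle only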; conditions: S. cerevisiae sgs1 mgt1 strain, at 50.0 µM, hits give high values
In short: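 Compounds are added to genetically altered yeast, and growth is compared with cultures given vehicle alone to give percent inhibition.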

[4] = NCI Yeast Anticancer Drug Screen. Data for the cln2 rad14 strain (AID 165);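 further: 0% = growth equal to vehicle treated cultures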; conditions: S. cerevisiae cln2 rad14 strain, at 50.0 µM, hits give high values
In short: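 Strain: cln2 rad14 yeast, altered in cell cycle control and DNA damage repair. Read-out: growth inhibition vs vehicle.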

[5] = NCI Yeast Anticancer Drug Screen. Data for the bub3 strain (AID 167); conditions: S. cerevisiae bub3 mutant strain, at 50.0 µM, hits give high values
In short: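 Yeast carrying a defined mutation is treated with each compound, and growth is compared with that of vehicle-exposed cells to give inhibition.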

[6] = NCI Yeast Anticancer Drug Screen. Data for the mlh1 rad18 strain (AID 175); conditions: S. cerevisiae mlh1 rad18 strain growth inhibition; at 50.0 µM; hits give high values
In short: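 A repair-deficient yeast strain is exposed to test compound, and growth is scored relative to vehicle-treated controls.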

Measured: growth inhibition

CC1(O)CCC2CC1C2(C)CO (stereo unspecified)
inactive: [1] 2% | [2] 7.45% | [3] -9.15% | [4] -28.4% | [5] -7.05% | [6] 3.1%

COc1ccc(Cl)cc1NC(C)=O
inactive: [1] 5.1% | [2] 8.1% | [3] 5.2% | [4] 7.25% | [5] 3.7% | [6] -7.65%

N#C/C=C/c1ccc(Cl)cc1
inactive: [1] -3.45% | [2] -3% | [3] 7.2% | [4] 20.6% | [5] -2% | [6] -7.05%

CCSC(SCC)C(NC(C)=O)C(OC(C)=O)C(OC(C)=O)C(COC(C)=O)OC(C)=O (stereo unspecified)
inactive: [1] 23.4% | [2] -3.25% | [3] -0.2% | [4] 8.25% | [5] -2.7% | [6] 10.6%

C/C(CC(C)C)=N/Nc1ccc([N+](=O)[O-])cc1[N+](=O)[O-]
inactive: [1] 5.85% | [2] -2.05% | [3] 2.65% | [4] -42.6% | [5] 19.9% | [6] 26.8%

CCCCc1c2cnccc2c(CCCC)c2c1[nH]c1ccccc12
active: [1] 88.8% | [2] 90.3% | [3] 91.8% | [4] 81.9% | [5] 89.2% | [6] 88.2%

COc1ccc(C)cc1NC(=S)NC(=O)c1cccc([N+](=O)[O-])c1
inactive: [1] 2.25% | [2] 4.85% | [3] 4.45% | [4] -2.5% | [5] 20.2% | [6] 0.3%

CC12CC3C(CC1O2)C3(C)C (stereo unspecified)
inactive: [1] -30.2% | [2] -19.6% | [3] -32.8% | [4] 2.5% | [5] 1.35% | [6] -43.2%

NCCNc1ncnc2ccc(Cl)cc12
inactive: [1] -30.9% | [2] -13.1% | [3] -22.4% | [4] -30.5% | [5] -38.8% | [6] 5.4%

C1=C(c2ccccc2)N(c2ccccc2)N=C(c2ccccc2)C1
inactive: [1] 0.85% | [2] -19.7% | [3] 6% | [4] -10.4% | [5] -1.65% | [6] 18.6%

CCCCCc1ccc(C)cc1OC(C)=O
inactive: [1] 14.1% | [2] -1.4% | [3] 8.85% | [4] -14.1% | [5] -2.75% | [6] 0.5%

— PubChem BioAssay (NCI)
